Experimental data as given in PubChem BioAssay (NCI).
About 79,000 compounds went through this panel and 15% of them were active in at least one assay; those are over-represented in the sample as a whole. Cut-off read from the data, not from the text of the source: active = growth inhibition above about 70%; inactive = the rest.

Tests used:
[1] = NCI Yeast Anticancer Drug Screen. Data for the rad50 strain (AID 155);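 note: 0% = growth of vehicle-only cultures of the same strain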; conditions: S. cerevisiae rad50 strain growth inhibition; at 50.0 µM; hits give high values
Summary of the method: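 DNA repair mutant yeast, compound exposure, growth read-out; inhibition is taken relative to vehicle.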

[2] = NCI Yeast Anticancer Drug Screen. Data for the mec2-1 strain (AID 157); conditions: S. cerevisiae mec2-1 strain, at 50.0 µM, hits give high values
Summary of the method: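 Using mec2-1 yeast: add compound, measure growth, express inhibition versus vehicle-treated cultures.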

[3] = NCI Yeast Anticancer Drug Screen. Data for the sgs1 mgt1 strain (AID 161);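 note: 0% = growth of cultures given vehicle only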; conditions: S. cerevisiae sgs1 mgt1 strain, at 50.0 µM, hits give high values
Summary of the method: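 This yeast growth screen uses a strain with defined DNA-repair lesions; compound-treated growth is compared with vehicle-treated growth.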

[4] = NCI Yeast Anticancer Drug Screen. Data for the cln2 rad14 strain (AID 165);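 note: 0% = growth equal to vehicle treated cultures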; conditions: S. cerevisiae cln2 rad14 strain, at 50.0 µM, hits give high values
Summary of the method: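 Yeast strain cln2 rad14, bearing defects in cell cycle control and DNA repair, serves as the test system; values reflect growth inhibition compared with vehicle.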

[5] = NCI Yeast Anticancer Drug Screen. Data for the bub3 strain (AID 167); conditions: S. cerevisiae bub3 mutant strain, at 50.0 µM, hits give high values
Summary of the method: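 In this screen, a yeast mutant lacking normal mitotic checkpoint function is challenged with compound. Relative growth versus vehicle gives the inhibition value.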

[6] = NCI Yeast Anticancer Drug Screen. Data for the mlh1 rad18 strain (AID 175); conditions: S. cerevisiae mlh1 rad18 strain growth inhibition; at 50.0 µM; hits give high values
Summary of the method: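 Steps: expose repair-defective yeast to compound; measure growth; express inhibition against vehicle-treated controls.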

Measured: growth inhibition

c1ccc(-c2csc(-c3nc(-c4ccccc4)cs3)n2)cc1
inactive: [1] -0.55% | [2] 50% | [3] 30.6% | [4] -6.85% | [5] 33% | [6] 60.6%

COC(=O)c1cccc(=O)o1
inactive: [1] 2.55% | [2] 0.1% | [3] -18.4% | [4] -79% | [5] -1.2% | [6] 2.15%

CCOC(=O)C(O)Cc1cnc2ccccc2n1 (stereo unspecified)
inactive: [1] -1.45% | [2] -13.3% | [3] -12.3% | [4] -13.3% | [5] -11.1% | [6] 7.55%

COc1ccc(CCCN2c3ccccc3Sc3ccccc32)cc1
inactive: [1] -6.1% | [2] -3.35% | [3] -21.2% | [4] -23.9% | [5] -19.9% | [6] -5.7%

CC1=NC2c3c(-c4ccc(Cl)cc4)cn(-c4ccc(C)cc4)c3N=CN2N1 (stereo unspecified)
inactive: [1] 7.75% | [2] -5.9% | [3] -16.6% | [4] 15.8% | [5] 0.5% | [6] -1.6%

O=C1c2ccc([N+](=O)[O-])cc2C(=O)N1CCBr
inactive: [1] 27.4% | [2] -13.2% | [3] 16.6% | [4] -10.2% | [5] 31.7% | [6] 13.1%

CCOC(=O)CCC(N)C(N)=O (stereo unspecified)
inactive: [1] 28.2% | [2] -6.45% | [3] 16% | [4] 8.65% | [5] 11.4% | [6] 23.9%

CCOC(=O)C1CCCCC1C(=O)OCC (stereo unspecified)
inactive: [1] -1.7% | [2] -15.8% | [3] -7.3% | [4] -3.55% | [5] -28.1% | [6] -26.9%

CC(C)(C)OC(=O)c1c2ccccc2cc2ccccc12
inactive: [1] 21.9% | [2] 12.4% | [3] 14% | [4] 14.2% | [5] 12.1% | [6] 10.3%

Cc1nc(C)c(C(=O)NNC(=O)C[n+]2ccccc2)cc1C(=O)NNC(=O)C[n+]1ccccc1
inactive: [1] -27.6% | [2] -4.15% | [3] -11.4% | [4] 11.7% | [5] -12.4% | [6] -25.1%

CCSCCC(Nc1ncnc2nc[nH]c12)C(=O)O (stereo unspecified)
inactive: [1] -17.8% | [2] 8.75% | [3] -5.65% | [4] -17% | [5] -4.8% | [6] -19.4%

CC1=CC(=O)C(=CN2C(=O)/C(=C\c3cccnc3)NC2=S)C(=O)O1
inactive: [1] -21.2% | [2] -12.2% | [3] -18.9% | [4] -20.1% | [5] -3.7% | [6] -21.9%

COc1ccc(-c2cc(C)n(C3OC(CO)C(O)C(O)C3O)c(=S)c2C#N)cc1 (stereo unspecified)
inactive: [1] 23.9% | [2] 8.15% | [3] -9.05% | [4] -19.1% | [5] -0.6% | [6] 13.7%

NC(=O)SCCC(N)C(=O)O (stereo unspecified)
inactive: [1] 8.4% | [2] 27.5% | [3] 3% | [4] 12.7% | [5] 17.9% | [6] -4.9%

CN1CCN(Cc2oc(CO)cc(=O)c2O)CC1
inactive: [1] -3.8% | [2] -22.9% | [3] 5.2% | [4] 12.2% | [5] 16.8% | [6] -7.65%

CCCCON1C[C@H](OC(C)=O)C(OC(C)=O)[C@H](OC(C)=O)C1 (stereo partly specified)
inactive: [1] -44.8% | [2] -15.9% | [3] -39.1% | [4] -10.4% | [5] 16.9% | [6] -24.6%

CC(NNC(=S)N1CCN(c2ccccn2)CC1)c1cccc[n+]1[O-] (stereo unspecified)
inactive: [1] 9.6% | [2] 5.4% | [3] 3.8% | [4] -11.2% | [5] 6.55% | [6] 11.9%

COc1ccc(NCc2cnc3nc(N)nc(N)c3c2C)cc1
inactive: [1] 7% | [2] 6.6% | [3] 16.6% | [4] 16.5% | [5] 1.85% | [6] -49%

COc1cc2c(cc1OC)C(=O)/C(=C/c1ccccc1)CC2
inactive: [1] 6.95% | [2] -6.45% | [3] 12.2% | [4] 11.8% | [5] 37% | [6] 28.6%

CN1C(=S)C2=C(c3ccccc3)N(C)C(=S)C2=C1c1ccccc1
inactive: [1] 6% | [2] -6.15% | [3] 10.5% | [4] 28.9% | [5] -2.3% | [6] 26.1%

CCCOCN1COCN=C1NC#N
inactive: [1] 28.8% | [2] 12.3% | [3] -4.7% | [4] -0.05% | [5] 5.65% | [6] 5.75%
